Screening results from PubChem BioAssay.
MMP13 inh: blocks human MMP13 activity. MMP-13 fTHP FRET cleavage, Mca fluorescence. inhibition, % at 4 µM. P45452. 0.07% of 65,000 active;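 active = inhibition above the mean of compound-free control plate wells plus 3 SD, cut at about 14% in these data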;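 also: 0% = DMSO wells and 100% = wells with reference MMP-13 inhibitor after basal subtraction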
M1 agonist: agonists of M1 muscarinic receptor; AID 626; 3% of 64,000 active; CHO-M1 cells, Fluo-4 calcium fluorescence, agonist mode; stronger effect = higher value; B-score at 10 µM;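 active = fluorescence rise, raw or as B-score row- and column-corrected plate score, outside the 99.7% band of its plate's samples, either direction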
Hsp90 inh: displaces geldanamycin probe from tumor Hsp90; inhibition, % at 30 µM; NCI-N417 lysate Hsp90, Cy3B-geldanamycin FP displacement; 0.35% of 64,000 active; AID 429; P07900;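 active = inhibition above 50%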;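 also: 0% = tracer plus lysate wells and 100% = tracer alone without lysate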
MKP-1 inh: blocks human MKP-1 phosphatase activity; recombinant MKP-1, OMFP hydrolysis fluorescence; P28562; 0.15% of 65,000 active; inhibition, %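 (compounds tested at a single concentration somewhere between 10 and 100 µM)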;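 active = inhibition above about 50%, limit read from the data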;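 also: 0% = DMSO max control wells and 100% = wells with enzyme stopped by NaOH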
Target sequence (P28562 whole entry, looked up): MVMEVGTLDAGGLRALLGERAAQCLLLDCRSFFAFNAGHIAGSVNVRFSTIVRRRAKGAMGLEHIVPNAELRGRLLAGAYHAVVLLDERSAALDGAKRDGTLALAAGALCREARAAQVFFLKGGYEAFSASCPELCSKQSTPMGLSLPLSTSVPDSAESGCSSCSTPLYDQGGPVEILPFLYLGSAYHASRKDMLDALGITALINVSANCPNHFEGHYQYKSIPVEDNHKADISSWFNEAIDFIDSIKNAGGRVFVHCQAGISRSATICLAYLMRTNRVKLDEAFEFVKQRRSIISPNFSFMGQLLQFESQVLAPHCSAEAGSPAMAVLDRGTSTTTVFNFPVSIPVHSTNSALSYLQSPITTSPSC
M1 antagonist: M1 muscarinic receptor (rat) antagonism. P08482. CHO-M1 cells, Fluo-4 calcium, ACh EC80 antagonist mode; stronger effect = lower value. B-score at 10 µM. 3.4% of 64,000 active;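 active = calcium fluorescence response, raw or row-and-column corrected B-score, differing from the plate sample mean either way at a set confidence level, mostly lower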
Cdc25B inh: inhibitors of human Cdc25B phosphatase. P30305. 0.1% of 65,000 active. recombinant Cdc25B, OMFP fluorescence Ex485/Em525. inhibition, %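 (compounds tested at 10 µM final in the well)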; in the data active = inhibition above about 50%
* marks the source's active call; other numbers are inactive results; . = not tested or not shown. A selection: hits, their analogues and other compounds. The true share with any hit is near 6.1%.

SMILES	MMP13 inh	M1 agonist	Hsp90 inh	MKP-1 inh	M1 antagonist	Cdc25B inh
COc1ccc2c(c1)c1c(C)c3cnccc3c(C)c1n2CCCN	.	.	-2.5	.	.	.
O=C(CCc1nc2ccccc2[nH]1)Nc1ccccc1	2.2	1.06	4.6	6.5	0.612	-9.1
CCn1c(SCC(=O)Nc2nc(C)c(C(=O)OC)s2)nnc1C(C)C	1.9	0.864	-1.2	-14.2	0.331	-1.5
CCOc1ccc(NS(=O)(=O)c2ccc3[nH]cc(C(=O)N(CC)CC)c(=O)c3c2)cc1	-2.4	23.4*	-3.8	3.2	-11.3*	13.5
Oc1cc2c(c(Cl)c1O)CCNCC2c1ccccc1 (configuration not stated)	.	.	81.5*	.	.	.
O=C(CCNS(=O)(=O)c1cccs1)NCc1ccco1	-0.5	0	.	27.9	0.101	-7.2
S=C(c1ccc(-c2ccccc2Cl)o1)N1CCOCC1	-2.3	0.801	-0.5	0.6	1.08*	2.1
CCOc1ccc(NCC(=O)Nc2ccc(C)cc2C)cc1	-4.3	0.0582	52.1*	-12.1	-0.45	14.4
C=CCn1c(=O)c2c(nc3n2CCN3c2cccc(Cl)c2C)n(C)c1=O	-2.4	-0.794	1.3	4.7	-0.722	1.9
CC(C)(C)c1ccc(-c2nnc3sc(-c4ccncc4)nn23)cc1	1.9	-0.621	-7.5	18.2	8.91*	-12.2
CCN1CCN(Cc2ccc3c(c2)Cc2ccccc2-3)CC1	0.3	2.25	-5.0	0.1	-3.55*	4.9
N#C/C(=C\c1ccc(O)c(O)c1)C(=O)NCCc1ccccc1	.	.	83.2*	.	.	.
O=C1CC(N2CCN(c3ccc(O)cc3)CC2)C(=O)N1Cc1cccs1 (configuration not stated)	0.2	0	3.7	0.7	0.604	3.2
O=C(CCNC(=O)c1ccc(Br)o1)NCc1ccccc1Cl	-2.1	0.127	1.1	11.5	-0.841	-8.9
O=C(C1CCN(S(=O)(=O)c2cccc3cccnc23)CC1)N1CC=C(c2ccccc2)CC1	-4.7	4.51*	-1.4	31.7	-2.03	-7.0
O=S(=O)(c1cc(Cl)ccc1Cl)n1nnc2ccccc21	-1.5	0.184	2.4	-5.5	-0.237	-5.5
O=C(c1cccnc1)N1CCCc2ccccc21	2.5	-2.97*	0.1	1.4	0.0284	-3.5
Cc1nn(Cc2ccccc2)c(C)c1NC(=O)CSc1nc2sc3c(c2c(=O)n1C)CCC3	-1.1	1.88	-5.8	50.1*	-0.58	-5.7
CSc1nc(C)cc(-n2ccc(=O)[nH]c2=O)n1	3.1	-0.244	-1.8	4.7	1.05*	-2.1
O=C(c1cccc(F)c1)N1CCN(C(=O)c2cc(-c3ccc(Cl)cc3Cl)on2)CC1	3.2	0.964	6.1	8.8	-0.841	1.5
CCOC(=O)/C(C#N)=C1/C=C(C)NC(c2ccccc2O)=N1	-4.5	15.6*	-2.5	17.0	-7.07*	-8.1
Cn1cnnc1SCC(=O)N1c2ccccc2-c2c(ssc2=S)C1(C)C	-2.9	0.14	-4.1	13.8	-1.95*	-4.9
O=C(Nc1ccccc1)N(CCc1nc2ccccc2[nH]1)C1CCCC1	0.6	2.3*	-0.1	19.8	-0.012	5.5
CCOc1cc(C(=O)Nc2ccc(S(=O)(=O)Nc3cc(C)on3)cc2)cc(OCC)c1OCC	1.1	-3.5*	-3.4	14.1	1.36	-12.5
COc1ccc(-c2cn3c(C)c(C(=O)Nc4cccc(C)n4)sc3n2)cc1	-2.1	0.719	-3.7	51.1*	1.09	-13.0
SMILES	MMP13 inh	M1 agonist	Hsp90 inh	MKP-1 inh	M1 antagonist	Cdc25B inh
COc1ccccc1C1CC(c2ccc(C)cc2)Nc2ncnn21 (configuration not stated)	3.2	-0.312	-1.1	4.4	0.104	3.9
Cc1cccc(NC(=O)c2sc3nc(-c4ccc(F)cc4)cn3c2C)n1	-3.3	-0.588	-2.5	30.9	1.35	-3.8
COc1ccccc1S(=O)(=O)Cc1ccc(C(=O)NCc2cccs2)o1	-3.2	0.0257	-6.4	17.3	2.17*	-2.3
O=C(O)C(c1ccccc1)N1CCCC1 (configuration not stated)	1.8	0.53	3.0	-1.3	-0.21	-4.5
COC(=O)c1cc(C)sc1NC(=O)c1cccnc1	1.2	0	-6.3	-2.8	-0.959	-7.3
CCOC(=O)C1=C(C)OC(N)=C(C(=O)OCC)C1c1cccnc1 (configuration not stated)	1.6	-0.146	71.8*	-19.9	-0.442	4.1
Cc1noc(/C=C/N(C)C)c1S(=O)(=O)N1CCc2ccccc21	1.4	1.22	-2.8	-2.4	1.3*	-15.0
COc1ccc(CCNC2CCN(C)CC2)cc1OC	2.5	-0.363	1.9	-5.4	-0.486	-10.7
O=c1cc(-c2ccccc2)nc(N2CCN(Cc3ccc4c(c3)OCO4)CC2)[nH]1	1.9	-0.499	-3.7	33.9	0.139	-1.0
CNC(=O)CN(c1cc(C)ccc1C)S(C)(=O)=O	6.2	0.0562	-6.1	8.2	-0.197	-13.2
COc1ccc(NC(=O)c2ccco2)cc1NC(=O)c1ccc(Br)o1	2.8	8.87*	-3.2	-1.8	-0.062	-1.8
CCOC(=O)N1CCc2c(sc(NC(C)=O)c2C(N)=O)C1	-4.1	-0.673	0.1	9.8	-0.519	-0.4
Cc1oc2nc(SCC(=O)N3CCCCC3)nc(N)c2c1C	1.2	1.16	0.5	14.6	0.415	-2.0
CSCC[C@H](NC(=O)OC(C)(C)C)c1nnc(SCC(=O)Nc2c(C)cccc2C)o1	6.2	1	-2.3	26.5	2.04*	0.7
CCCn1c(N)c(C(=O)CSc2nnc(-c3ccco3)n2Cc2ccccc2)c(=O)[nH]c1=O	-2.5	-0.312	-2.9	30.6	-0.0552	-0.2
Cc1sc2nc(-c3cccs3)nc(N3CCCN(C)CC3)c2c1C	-13.0	-0.00843	-9.1	4.0	-2.21*	-22.5
Cc1ccc(S(=O)(=O)c2c(N)n(CCN3CCOCC3)c3nc4ccccc4nc23)cc1C	-79.7	-0.048	-3.6	4.8	-0.203	22.0
O=C(CN1CCN(c2ccc(F)cc2)CC1)c1ccc2c(c1)OCO2	0.2	-0.175	-3.7	-4.5	-0.712	-14.7
O=c1oc2c3c4c(cc2s1)CCCN4CCC3	.	-1.99	68.8*	2.3	0.504	16.1
O=C(Nc1nc(-c2ccc3c(c2)OCO3)cs1)C1COc2ccccc2O1 (configuration not stated)	2.0	-0.813	91.1*	-3.9	-0.318	-5.0
COc1cc(NC(=O)CSc2nccc(C)n2)c(C(=O)O)cc1OC	-9.8	-0.596	2.4	1.1	1.22*	-11.8
COc1ccc(C2=NO[C@@H]3C(=O)N(c4ccc5c(c4)OCCO5)C(=O)[C@H]23)cc1OC	4.2	-0.167	67.8*	-14.3	0.0696	0.8
O=C(O)Cn1nnnc1-c1ccc(F)cc1	-3.4	-2.04*	-10.6	-6.0	1.72	-5.6
O=c1[nH]cnc2[nH]ncc12	.	.	0.4	74.5*	.	-2.7
